Results: PubChem BioAssay (Tox21)
Where “and” joins values, the source holds several entries; their conditions need not be identical. Identical values can stand only once. Inconclusive results are not listed. Entries that show only a call come without a potency. The source holds several records for some structures; these can differ, active in one and inactive in another. Calls of active or inactive are those of the source. Calls come from the whole dose curve; as a rule, active = well fitted curve in the direction sought with a large enough effect in the repeat runs; inconclusive = weak or mixed curves; inactive = no such curve, though single readings can be large; an effect the other way counts as inactive or inconclusive.

Tests used:
[1] = qHTS RealTime-Glo MT Cell Viability Assay in HEK293 cells - 16 hour (AID 1224872); note: nearly all actives have a fitted effect of over 50% in size; note: potency is the fitted concentration of half-maximal effect
Outline: (§1)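 HEK293 cells seeded with NanoLuc/prosubstrate reagent, rested 5 h at 37 C, then dosed and kept at 37 C up to 40 h. Nonlytic real-time luminescence from viable cells read at 0, 8, 16, 24, 32 and 40 h.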

[2] = qHTS RealTime-Glo MT Cell Viability Assay in HepG2 cells - 8 hour (AID 1224873); note: nearly all actives have a fitted effect of over 55% in size
Outline: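 HepG2 cells mixed with RealTime-Glo MT reagents (NanoLuc plus cell-permeant prosubstrate) were seeded at 600 cells/well, incubated 5 h at 37 C/5% CO2, then pinned with compounds in DMSO; nonlytic luminescence tracked viability during 40 h treatment.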

[3] = A CellTox Green Cytotoxicity Assay to monitor cytotoxicity in HEK293 cells - 24 hour (AID 1224875); note: nearly all actives have a fitted effect of over 45% in size; note: potency is the fitted concentration of half-maximal effect
Outline: (§2)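 Read-out: fluorescence of a cell-impermeant cyanine dye staining DNA of dead cells, proportional to cytotoxicity. HEK293, 600 cells/well with reagent, compound (23 nL DMSO) added after 5 h; reads at 0, 8, 16, 24, 32, 40 h.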

[4] = qHTS RealTime-Glo MT Cell Viability Assay in HepG2 cells - 32 hour (AID 1224877); note: nearly all actives have a fitted effect of over 55% in size
Outline: (§3)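 HepG2 cells (600/well) were dispensed with RealTime-Glo reagents, incubated 5 h at 37 °C, then treated with compounds in DMSO for up to 40 h. Nonlytic NanoLuc luminescence reflecting viable cells was read at each stated time point.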

[5] = A CellTox Green Cytotoxicity Assay to monitor cytotoxicity in HepG2 cells - 24 hour (AID 1224878); note: nearly all actives have a fitted effect of over 45% in size; note: potency is the fitted concentration of half-maximal effect
Outline: (§4)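 HepG2, 600 cells/well premixed w/ CellTox Green; 5 h settle, 37 C/5% CO2; pintool cpd add (DMSO); 37 C, 40 h; fluorescence read at 0, 8, 16, 24, 32, 40 h.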

[6] = A CellTox Green Cytotoxicity Assay to monitor cytotoxicity in HepG2 cells - 40 hour (AID 1224879); note: nearly all actives have a fitted effect of over 40% in size; note: potency is the fitted concentration of half-maximal effect
Outline: as §4

[7] = qHTS RealTime-Glo MT Cell Viability Assay in HEK293 cells - 0 hour (AID 1224880); note: top concentration of the series differs between compounds; nearly all actives have a fitted effect of over 45% in size
Outline: (§5)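 Luminescence readout at each listed time point; HEK293, 600 cells/well, RealTime-Glo MT reagent added with cells; compounds pinned (23 nL in DMSO) after 5 h at 37 C; continuous culture at 37 C.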

[8] = A CellTox Green Cytotoxicity Assay to monitor cytotoxicity in HEK293 cells - 32 hour (AID 1224881); note: nearly all actives have a fitted effect of over 40% in size; note: potency is the fitted concentration of half-maximal effect
Outline: as §2

[9] = A CellTox Green Cytotoxicity Assay to monitor cytotoxicity in HepG2 cells - 0 hour (AID 1224882); note: nearly all actives have a fitted effect of over 35% in size
Outline: as §4

[10] = A CellTox Green Cytotoxicity Assay to monitor cytotoxicity in HepG2 cells - 32 hour (AID 1224883); note: nearly all actives have a fitted effect of over 50% in size; note: potency is the fitted concentration of half-maximal effect
Outline: as §4

[11] = A CellTox Green Cytotoxicity Assay to monitor cytotoxicity in HEK293 cells - 8 hour (AID 1224884); note: nearly all actives have a fitted effect of over 35% in size
Outline: as §2

[12] = qHTS RealTime-Glo MT Cell Viability Assay in HepG2 cells - 16 hour (AID 1224885); note: nearly all actives have a fitted effect of over 50% in size
Outline: as §3

[13] = qHTS RealTime-Glo MT Cell Viability Assay in HEK293 cells - 24 hour (AID 1224886); note: nearly all actives have a fitted effect of over 50% in size; note: potency is the fitted concentration of half-maximal effect
Outline: as §1

[14] = qHTS RealTime-Glo MT Cell Viability Assay in HEK293 cells - 8 hour (AID 1224887); note: nearly all actives have a fitted effect of over 50% in size; note: potency is the fitted concentration of half-maximal effect
Outline: as §5

[15] = A CellTox Green Cytotoxicity Assay to monitor cytotoxicity in HEK293 cells - 16 hour (AID 1224888); note: nearly all actives have a fitted effect of over 35% in size
Outline: as §2

[16] = qHTS RealTime-Glo MT Cell Viability Assay in HepG2 cells - 0 hour (AID 1224889); note: nearly all actives have a fitted effect of over 50% in size; note: potency is the fitted concentration of half-maximal effect
Outline: as §3

[17] = A CellTox Green Cytotoxicity Assay to monitor cytotoxicity in HepG2 cells - 8 hour (AID 1224890); note: nearly all actives have a fitted effect of over 45% in size
Outline: as §4

[18] = qHTS assay to identify small molecule antagonists of the estrogen receptor alpha (ER-alpha) signaling pathway using the BG1 cell line in the presence of 0.1 nM 17-beta-estradiol - cell viability counter screen (AID 1259241); note: nearly all actives have a fitted effect of over 40% in size; note: potency is the fitted concentration of half-maximal effect
Outline: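 CellTiter-Fluor read (30 min, 37C) on ER-alpha/ERE-luc VM7Luc4E2 cells; 22 hr compound treatment; agonist 0.1 nM E2 final; same-well multiplex.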

[19] = A CellTox Green Cytotoxicity Assay to monitor cytotoxicity in HepG2 cells - 16 hour (AID 1224876); note: nearly all actives have a fitted effect of over 45% in size
Outline: as §4

[20] = qHTS RealTime-Glo MT Cell Viability Assay in HEK293 cells - 40 hour (AID 1224874); conditions: RealTime-Glo luminescence; max response: stronger effect = lower value
Outline: as §5

| Structure (SMILES) | Potency [1] | Potency [2] | Potency [3] | Potency [4] | Potency [5] | Potency [6] | Potency [7] | Potency [8] | Potency [9] | Potency [10] | Potency [11] | Potency [12] | Potency [13] | Potency [14] | Potency [15] | Potency [16] | Potency [17] | Potency [18] | Potency [19] | Potency [20] |
| --- | --- | --- | --- | --- | --- | --- | --- | --- | --- | --- | --- | --- | --- | --- | --- | --- | --- | --- | --- | --- |
| Cc1cc(Cc2ccc(N)c(C)c2)ccc1N | inactive | inactive | inactive | inactive | inactive | inactive | inactive | inactive | inactive | inactive | inactive | inactive | inactive | inactive | inactive | inactive | inactive | inactive |  |  |
| Nc1c(S(=O)(=O)O)cc(Br)c2c1C(=O)c1ccccc1C2=O | inactive | inactive | inactive | inactive | inactive |  | inactive | inactive | inactive | inactive | inactive | inactive | inactive | inactive | inactive | inactive | inactive |  | inactive |  |
| NCCNCCNCCNCCN | inactive | inactive | inactive | inactive | inactive | inactive | inactive | inactive | inactive | inactive | inactive | inactive | inactive | inactive | inactive | inactive | inactive | inactive |  |  |
| COC(=O)Nc1nc2ccc(Sc3ccccc3)cc2[nH]1 | 1.38 µM (active) and 1.9 µM (active) | inactive | inactive | inactive | inactive and 10.7 µM (active) | 1.55 µM (active) and 848 nM (active) | inactive | inactive | inactive | 2.19 µM (active) and 952 nM (active) | inactive | inactive | 871 nM (active) and 952 nM (active) | 1.74 µM (active) and 2.13 µM (active) | inactive | inactive | inactive | inactive | inactive |  |
| O=C(O)c1cc(-c2ccccc2)nc2ccccc12 | inactive | inactive | inactive | inactive | inactive | inactive | inactive | inactive | inactive | inactive | inactive | inactive | inactive | inactive | inactive |  | inactive | inactive | inactive |  |
| C=C1C2CCC(C2)C1(C)C (stereo not given) | inactive | inactive | inactive | inactive | inactive | inactive | inactive | inactive | inactive | inactive | inactive | inactive | inactive | inactive | inactive |  | inactive | inactive | inactive |  |
| ClC1=C(Cl)C(Cl)(Cl)C(Cl)=C1Cl |  | inactive | 38.9 µM (active) | inactive | inactive | 22 µM (active) | inactive | 17.5 µM (active) and 34.7 µM (active) | inactive | inactive | inactive | inactive |  | inactive | inactive | inactive | inactive | inactive |  | 34.9 µM (active) |
| CC(=O)[C@@]1(O)CC[C@H]2[C@@H]3CCC4=CC(=O)CC[C@]4(C)[C@H]3CC[C@@]21C | inactive | inactive | inactive | inactive | inactive | inactive | inactive | inactive | inactive | inactive | inactive | inactive | inactive | inactive | inactive | 6.16 µM (active) and 8.49 µM (active) | inactive | inactive |  |  |
| Oc1ccc2ccccc2c1 | inactive | inactive | inactive | inactive | inactive | inactive | inactive | inactive | inactive | inactive | inactive | inactive | inactive | inactive | inactive | inactive | inactive | inactive | inactive |  |
| CCCCCCCCCC(=O)O | inactive | inactive | inactive | inactive | inactive | inactive | inactive | inactive | inactive | inactive | inactive | inactive | inactive | inactive | inactive | inactive | inactive | inactive |  |  |
| COCC(C)O (stereo not given) | inactive | inactive | inactive | inactive | inactive |  | inactive | inactive | inactive | inactive | inactive | inactive | inactive | inactive | inactive |  | inactive | inactive |  |  |
| O=c1c(-c2ccc(O)cc2)coc2cc(O)ccc12 | inactive | inactive | inactive | inactive | inactive |  | inactive | inactive | inactive | inactive | inactive | inactive |  | inactive | inactive |  | inactive | inactive | inactive |  |
| CN(C)c1ccc(C(=N)c2ccc(N(C)C)cc2)cc1 | 5.43 µM (active) |  | inactive |  | inactive | 4.31 µM (active) and 18.8 µM (active) | inactive | inactive | inactive | 4.84 µM (active) and 18.8 µM (active) | inactive |  | 3.42 µM (active) and 4.2 µM (active) | inactive | inactive | inactive | inactive | 18.6 µM (active) | inactive |  |
| Clc1cc(Cl)c(Cl)cc1Cl | inactive | inactive | inactive | inactive | inactive |  | inactive | inactive | inactive | inactive | inactive | inactive | inactive | inactive | inactive | inactive | inactive | inactive |  |  |
